Data as given in PubChem BioAssay (NCI).
The panel holds about 83,000 compounds, 20% with a hit somewhere; the sample as a whole holds those more often.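 How to read the values: 0–100, growth inhibition (40 = 60% inhibited); 0, no net growth; -100 to 0, cell death (-40 = 40% of starting cells died; -100 = all dead).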 Unmarked numbers belong to inactive results. The source made the active and inactive calls. The calls were made as follows: active = growth percent below 10; inactive = the rest.

Experiments:
Assay in all cases: NCI-60 one-dose screen, 48 h (100 = growth as untreated, 0 = no growth, -100 = all killed)
Conditions in all cases: 10 µM
[1] = tested on: NCI-H23 lung
[2] = tested on: NCI-H226 lung
[3] = tested on: NCI-H322M lung
[4] = tested on: HOP-62 NSCLC
[5] = tested on: NCI-H460 lung
[6] = tested on: HOP-92 NSCLC
[7] = tested on: NCI-H522 lung
[8] = tested on: A549/ATCC NSCLC
[9] = tested on: 786-0 renal
[10] = tested on: COLO 205 colon
[11] = tested on: DU-145 prostate
[12] = tested on: K-562 leukemia
[13] = tested on: MALME-3M melanoma
[14] = tested on: MDA-MB-231 breast
[15] = tested on: RXF 393 renal
[16] = tested on: SF-268 CNS
[17] = tested on: SF-295 CNS
[18] = tested on: SF-539 CNS
[19] = tested on: UACC-257 melanoma
[20] = tested on: M14 melanoma

SMILES	growth [1]	growth [2]	growth [3]	growth [4]	growth [5]	growth [6]	growth [7]	growth [8]	growth [9]	growth [10]	growth [11]	growth [12]	growth [13]	growth [14]	growth [15]	growth [16]	growth [17]	growth [18]	growth [19]	growth [20]
O=C1NN(c2ccccc2)C(c2cccnc2)=N/C1=C\c1cccnc1	89.4%	80.8%	84.9%	92%	95.2%	99%	105%	112%	98.8%	105%	93.1%	102%	105%	92.6%	99.5%	89.4%	95.1%	102%	105%	91.7%
O=c1oc2cc(OS(=O)(=O)C3CC3)ccc2c2c1CCCCCC2	70.4%	67.2%	104%	83.2%	86.2%	85.2%	79.2%	69.6%	93%	40.9%	91.4%	51.2%	95.3%	78.3%	88.3%	94.4%	75.3%	82.2%	92.8%	81.4%
COc1ccc(Nc2ccnc(N3CCN(c4ccnc5cc(Cl)ccc45)CC3)n2)cc1	9.35% (active)	1.67% (active)	14.4%	16.5%	4.6% (active)	-21.9% (active)	-17.9% (active)	7.39% (active)	7.79% (active)	-7.2% (active)	15.6%	2.55% (active)	5.65% (active)	24.8%	-26.6% (active)	30.3%	-4.17% (active)	-31.4% (active)	-1.27% (active)	-13.3% (active)
CCOCC[P+](c1ccccc1)(c1ccccc1)c1ccccc1	36%	80%	82%	50.3%	58.7%	-6.22% (active)	26.2%	45.3%	72.5%	44.5%	59.8%	20%	61.1%	63.5%	79.2%	61.9%	39%	56.2%	14%	60.8%
O=NN(CCCl)C(=O)Nc1ccc(NC(=O)N(CCCl)N=O)cc1	107%	96.5%	112%	105%	88.7%	84.8%	114%	82.8%	61.3%	105%	111%	92.6%	105%	109%	109%	61.2%	74%	19.7%	85.7%	93.1%
FC(F)(F)c1ccc(-c2ncc(-c3ccc(C(F)(F)F)cc3)c(NCc3cc(C(F)(F)F)cc(C(F)(F)F)c3)n2)cc1	39.3%	46.7%	90.9%	62.6%	38.5%	-6.55% (active)	43.3%	65.7%	53.9%	74.9%	69.6%	44.4%	75.4%	72.5%	66.6%	69.3%	9.91% (active)	86.7%	87.9%	73.8%
COc1cc(CSc2nc3ccc(C)cc3c(=O)n2-c2ccccc2)cc(OC)c1OC	22%	48.3%	47.4%	37.8%	20.2%	67.9%	8.32% (active)	39.3%	37.6%	-24.2% (active)	29.8%	10.4%	42.5%	38%	14.2%	47.5%	32.8%	3.56% (active)	50.2%	17.2%
CNC(=O)c1cc(Oc2ccc(NC(=O)Nc3ccc(Cl)c(OC(C)C)c3)c(F)c2)ccn1	28.1%	52.5%	81.1%	69.3%	61.1%	60.1%	25.3%	44.5%	107%	33.5%	76.8%	21.8%	38.3%	59.4%	87.6%	58.3%	33.3%	66.9%	26.9%	36.1%
Cc1nn2c(/C=C3/C(=O)Nc4ccc(Cl)cc43)c(-c3ccccc3)nc2s1	51.4%	33.4%	12.7%	-19.8% (active)	25.7%	-5.92% (active)	43.6%	24.2%	41.2%	49.7%	31.9%	56.7%	-2.37% (active)	8.13% (active)	7.51% (active)	30.4%	70.1%	38.1%	62.3%	55.4%
Cc1ccc2nc(-c3ccc(OCC(=O)N=Nc4c(O)[nH]c5ccccc45)cc3)[nH]c2c1	94.9%	92.6%	91.3%	104%	-13.4% (active)	81.9%	79.4%	79.2%	36.1%	58.4%	73.3%	5.23% (active)	95.8%	74.4%	102%	102%	97.1%	100%	103%	77.3%
COc1cc(OC)cc(N2CCN(C(=O)Nc3nc4cc(F)ccc4nc3OC)CC2)c1	20.4%	43.3%	29.3%	34.7%	5% (active)	39.8%	-3.96% (active)	19.8%	15%	-65.4% (active)	1% (active)	12.8%	44.6%	1.05% (active)	22.1%	29.2%	15%	-12.2% (active)	72.7%	1.15% (active)
COc1cccc(C(=O)N(c2ccc(F)c(F)c2)C(C(=O)NC(C)(C)C)c2cc3c(C)cc(C)cc3nc2Cl)c1 (stereo not given)	66%	65.7%	84.7%	86.6%	64.1%	47%	61.6%	52.8%	76.6%	70.2%	75.5%	55.8%	95%	47.4%	72.3%	64.7%	54%	79.4%	79.6%	64.9%
Cc1nc(N)sc1Sc1nc2ccc(Cl)cc2c(=O)n1-c1ccc(Oc2ccccc2)cc1	74%	86.4%	111%	116%	82%	74.4%	85.3%	70.2%	68.5%	102%	92.5%	74.4%	95.1%	89.3%	86.4%	107%	67.8%	93.4%	75.7%	76.6%
CC(=O)c1c(O)cc2c3c1OC(C)(C)C1CCC(C)(CC31)O2 (stereo not given)	100%	85.8%	98%	106%	108%	92%	102%	98.1%	104%	92.3%	104%	90.1%	93.8%	106%	94.8%	98.3%	90.2%	89.8%	126%	92.2%
C#CCNCCN1C(=O)c2ccc3c4c(ccc(c24)C1=O)C(=O)N(CCNCC#C)C3=O	23.8%	20.9%	28.7%	48.4%	12.8%	91.2%	26.3%	29.2%	43.1%	-77.3% (active)	54.7%	25%	-12.9% (active)	58%	52.1%	47.9%	27%	47.7%	14.4%	32.6%
COc1ccc(-c2nc(-c3ccccc3)c(-c3ccccc3)[nH]2)cc1OC1CCCC1	73.1%	88.9%	66%	113%	61.4%	12.6%	36.1%	61.8%	78.6%	86.3%	86.4%	31.6%	103%	18.7%	13.7%	73.7%	52.9%	63.3%	79.9%	56.1%

SMILES	growth [1]	growth [2]	growth [3]	growth [4]	growth [5]	growth [6]	growth [7]	growth [8]	growth [9]	growth [10]	growth [11]	growth [12]	growth [13]	growth [14]	growth [15]	growth [16]	growth [17]	growth [18]	growth [19]	growth [20]
Cc1cc(C)c2c(Nc3ncnc4c3sc3nc(C)cc(C)c34)n[nH]c2n1	98.6%	93.8%	111%	95%	104%	102%	96.9%	102%	106%	109%	113%	93.2%	94.2%	99.4%	97.6%	103%	91.3%	100%	100%	99%
C=CCNC(=S)NN	98.2%	106%	82.4%	81.2%	99%	84.6%	91.6%	69.6%	98.4%	107%	92.5%	52.4%	79.7%	90.9%	105%	95.8%	88.8%	95.1%	50.7%	97.9%
COc1cc(-c2cc(-c3cc(OC)c(OC)c(OC)c3)nc3nc(N)[nH]c(=O)c23)ccc1Oc1ccnc2cc(Cl)ccc12	42.1%	76%	37.5%	29.8%	13.8%	6.33% (active)	29.9%	32.3%	51.4%	105%	33.9%	10.6%	59%	36.7%	-13% (active)	47.2%	93.5%	-59.7% (active)	66.6%	12.6%
N=C(N)c1ccc(-c2ccc(-c3cccs3)s2)nc1	71.2%	67.6%	-13.1% (active)	66.5%	-22% (active)	-9.04% (active)	72.8%	2.67% (active)	56.2%	-94% (active)	64.4%	-14.9% (active)	57.1%	8.8% (active)	30.8%	70.1%	7.11% (active)	84.5%	63.2%	75%
Cn1c([N+](=O)[O-])cnc1/C=C1\Oc2ccc(Br)cc2C1=O	-9.69% (active)	-38.1% (active)	-10.5% (active)	-23.7% (active)	-35% (active)	-32% (active)	-49.4% (active)	-24.8% (active)	-52.9% (active)	-42.1% (active)	-57.9% (active)	-0.493% (active)	-53.4% (active)	-14.8% (active)	-59% (active)	-16.9% (active)	11.2%	-59.5% (active)	-38.5% (active)	-35% (active)
c1ccc(C2CCCCC2)c(OCCCCCN2CCNCC2)c1	71.2%	84.7%	72.6%	78.9%	4.61% (active)	29.4%	60.8%	53%	60.1%	-74.6% (active)	72.8%	-13.1% (active)	43%	15.9%	36.4%	70.7%	63.5%	68.7%	19.9%	-66.5% (active)
CC(C)c1ncc(CO)n1Cc1c(Cl)cccc1Cl	110%	94.3%	99.7%	103%	103%	93.6%	94.4%	102%	104%	89.6%	106%	92.3%	103%	115%	95.8%	96.5%	96.1%	98.7%	106%	109%
Oc1cc(O)c(Br)cc1Br	110%	103%	91.8%	105%	108%	85.4%	88.8%	98.9%	93.1%	101%	107%	97.5%	120%	112%	110%	100%	98.7%	96.4%	102%	92.9%
Cc1ccc(C2C=C(c3ccc(Cl)cc3)N=C3SC=CN32)c(Br)c1 (stereo not given)	85%	55.5%	85.5%	96.5%	84.4%	80.6%	80.7%	86.3%	93.1%	91.1%	89.1%	44.9%	87.3%	90%	71.7%	92%	96.1%	89.7%	103%	94.4%
CCNC1(NC#N)CCCCC1	102%	95.6%	113%	109%	113%	85%	123%	91.4%	100%	111%	123%	115%	113%	107%	108%	112%	97.7%	105%	85.1%	99%
COc1cc(Nc2ccnc(N3CCN(c4ccnc5cc(Cl)ccc45)CC3)n2)cc(OC)c1	9.65% (active)	9.15% (active)	23.2%	9.41% (active)	6% (active)	-16.6% (active)	-23.2% (active)	7.47% (active)	-17.9% (active)	-10.7% (active)	34.1%	2.73% (active)	-4.19% (active)	18.5%	-18.3% (active)	27.7%	-19.2% (active)	-22.1% (active)	1.09% (active)	-3.5% (active)
CCCCn1c(=O)[nH]c2c(c1=O)C(c1ccc(Cl)cc1)c1c([nH]c(=O)n(CCCC)c1=O)N2	90%	96.3%	91.6%	90.4%	106%	90.4%	83.3%	87.8%	93.4%	105%	105%	105%	89.8%	106%	109%	99%	89.8%	101%	96.8%	96.6%
CC(C)OP(=O)(O)c1ncc(-c2ccc(C(F)(F)F)cc2)c(NC2CCCCCC2)n1	62.6%	74.1%	91.1%	70.5%	41.5%	22.8%	48.8%	49.2%	81.6%	61%	90.1%	36.3%	5.39% (active)	89.9%	90.1%	75.6%	11.5%	92.4%	28.6%	53.7%
CCCCCCCCCCSC(=N)N (tested in a mixture with another compound)	80%	94.2%	105%	77.3%	52.5%	41.8%	53.7%	75.3%	52.4%	-59.2% (active)	79.6%	9.73% (active)	82.7%	7.07% (active)	64.5%	79.1%	94.4%	83.4%	99.5%	65.5%
O=C(C=P(c1ccccc1)(c1ccccc1)c1ccccc1)c1ccc(Br)cc1	85.8%	96.5%	78.6%	125%	93%	67.1%	59.5%	72.4%	97.9%	96%	90.5%	34.6%	85.5%	77.5%	110%	93.5%	91.7%	113%	102%	94.1%
